# Laboratory results reported in PubChem BioAssay (NCATS).
# “And” between values parts separate entries of the source, which are not always exact repeats. Equal values may be shown once. Inconclusive results are not listed. The source made the active and inactive calls. The call rests on the fitted dose curve.
# Experiment: qHTS Assay for Lipid Storage Modulators (AID 1519); on activity change, negative = inhibition: on the % scale 0 is the no-effect control and ±100 the full control effect
# Details: Drosophila S3 cells, BODIPY lipid droplet/cell ratio, laser cytometry, cells loaded with oleic acid
# Excerpt: NIH Molecular Libraries Probe Production Centers Network [MLPCN]
# NIH Chemical Genomics Center [NCGC]
# Assay Submitter (PI): Beller, Mathias; Max-Planck-Institut fur Biophysikalische Chemie
# NCGC Assay Overview: Storing lipids as a reservoir for energy or the anabolism of elementary metabolites is a common feature of probably all cells and is conserved from bacteria to humans. The universal cellular lipid storage organelle is the so-called lipid storage droplet (LD). Although ubiquitous, LDs share a simple structure composed of a hydrophobic core that harbors the storage lipids, which is shielded by a droplet-specific phospholipid monolayer to which proteins are attached. The current model of LD biogenesis involves an incorporation of the lipid core into the membrane leaflets of the endoplasmic reticulum (ER) followed by a subsequent budding-like maturation of a LD, which ultimately pinches off. Once released, LD volume can increase by localized lipogenesis or fusion of existing droplets. Storage lipids are re-mobilized enzymatically by lipase activity. Lipase regulation in the adipocyte is heavily studied and involves multiple components including catecholamine signaling, the LD-associated proteins Perilipin and comparative gene identification-58 (CGI-58) and at least two lipases named hormone sensitive lipase (HSL) and adipocyte triglyceride lipase (ATGL). LD regulation outside of the adipocyte is poorly understood and only few components are known. However, there is an urgent need to learn more about ectopic fat depots as mislocalized storage of lipids, for example in the liver or muscle, is an eminent health problem associated with insulin resistance or the metabolic syndrome. We developed a laser-scanning cytometer assay to enable 1,536-well screening and combined the results of the small molecules screen with an RNAi database based on lipid storage.
# NCGC Assay Protocol Summary:
# We dispensed 4 uL of cells at 1.25 x 10^6 cells/mL into LoBase Aurora COC 1,536-well plates (black walled, clear bottom) with a bottle-valve solenoid-based dispenser (Aurora) to obtain 5,000 cells/well. Triacsin C (Sigma-Aldrich T-4540), an inhibitor of long-chain fatty acyl CoA synthetase that blocks synthesis of triglycerides, was used as a positive control for lipid under-storage. A total of 23 nL of compound solution of different concentrations were transferred to the assay plates using a Kalypsys pin tool equipped with a 1,536-pin array containing 10-nL slotted pins (FP1S10, 0.457-mm diameter, 50.8 mm long; V&P Scientific). One microliter of oleic acid (400 uM) was added, and the plate was lidded with stainless steel rubber gasket lined lids containing pinholes. […] Fluorescence was detected by excitation of the fluorophores with a 488-nm laser on an Acumen Explorer (TTP Lab Tech). The total intensity in channel 1 (500-530 nm) reflected lipid droplet accumulation. […] The ratio of the total intensity in PMT channel 1 over total intensity of channel 3 was also calculated. Percent activity was computed relative to an internal control (100% inhibited lipid droplet deposition due to the presence of 20 uM Triacsin C), which was added to 32 wells/plate.
# [1] = measured here: cell count channel max response
# [2] = measured here: lipid channel max response
SMILES,"activity change, negative = inhibition (at 25.7 µM (top of the series))",max response [1],max response [2],"activity change, negative = inhibition (at 57.5 µM (top of the series))"
Nc1nc2c(c(=O)[nH]1)N(C=O)[C@H](CNc1ccc(C(=O)N[C@@H](CCC(=O)O)C(=O)O)cc1)CN2,-2.58% (inactive),-9.43%,-11.6%,
COc1ccc2c(c1OC)C(=O)OC2[C@H]1c2c(cc3c(c2OC)OCO3)CCN1C (stereo partly drawn),0.244% (inactive),-11.8%,-9.72%,
CN(C)CC[C@H](c1ccc(Cl)cc1)c1ccccn1,-0.988% (inactive),4.39%,4.57%,
COc1ccc([C@@H]2CNC(=O)C2)cc1OC1CCCC1,-2.44% (inactive),-4.18%,-7.27%,
c1coc(CNc2ncnc3nc[nH]c23)c1,1.26% (inactive),-19.4% and 15.6%,-19.1% and 25.8%,6.17% (inactive)
Cc1cc(O)c2c(c1)C(=O)c1cccc(O)c1C2=O,,3.86% and 2.84%,13.4% and 1.16%,5.96% (inactive) and -4.1% (inactive)
COc1cc2c(cc1O)CCC1C2CC[C@@]2(C)C1CC[C@@H]2O (stereo partly drawn),,18.4%,18.6%,-1.86% (inactive)
C[C@@]12C(=O)OC(=O)[C@@]1(C)C1CCC2O1,,-9.65%,-21.9%,-13.3% (inactive)
O=c1c(O)c(-c2ccc(O)c(O)c2)oc2cc(O)ccc12,,-27.3%,-24.1%,4.11% (inactive)
Oc1cc2c(cc1O)C1c3ccc(O)c(O)c3OCC1(O)C2 (stereo not drawn),,-4.57%,5.65%,6.13% (inactive)
CN(N=O)C(=O)N[C@H]1C(O)OC(CO)[C@@H](O)[C@H]1O (stereo partly drawn),,10.4%,8.35%,-2.09% (inactive)
CC(Cc1ccc(O)c(O)c1)(NN)C(=O)O (stereo not drawn),,0.886%,8.76%,4.17% (inactive)
OCC(O)C(O)C(O)CO (stereo not drawn),,13.1% and 19.4%,16.9% and 22.3%,-0.297% (inactive) and 2.14% (inactive)
Cc1ccc(O)c(C(CCN(C(C)C)C(C)C)c2ccccc2)c1 (stereo not drawn),,3.1%,8.45%,7.57% (inactive)
